Source: PubChem (several laboratories)
Myeloid diff 2 = promotes myeloid progenitor differentiation; ER-HoxA9 myeloid progenitors, lysozyme-GFP differentiation, flow cytometry; calls only at 10 µM; hit rate 1% among 360,000;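 active = normalized GFP-positive differentiation at or above the plate's own cutoff, the solvent-only control mean plus 3 SD; inconclusive = no clear call, values can overlap the other calls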;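 also: cells exposed to compound for four days before flow analysis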
IDE inh = inhibits human insulin-degrading enzyme in HEK cells. FAbetaB cleavage, fluorescence polarization. inhibition, % at 5.59 µM. hit rate 0.41% among 320,000. AID 434962;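 active = percent inhibition above the average of all tested compounds plus 3 SD, set per screening campaign, cut at about 16% in these data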;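 also: IDE supplied by intact live HEK cells; FP after avidin binding of uncleaved biotin substrate so inhibition keeps polarization high; 0% = DMSO wells and 100% = 60 µM reference IDE inhibitor Ii1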
CRFR2-BP ag = agonists of human CRF-binding protein/CRF-R2 receptor complex. hit rate 0.46% among 350,000. activation, % at 13.2 µM. HEK293 CRF-R2/CRF-BP, calcium dye fluorescence (FLIPR); percent of saturating CRF peptide response;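 active = activation of at least 50%, plus an integration ratio under a set limit after plate pattern correction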;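 also: plate controls were neutral control wells without compound for no effect and CRF at EC100 for full effect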
CRFBP-R2 block = CRF-BP/CRF-R2 complex antagonism. HEK293 CRF-R2/CRF-BP, CRF-induced calcium fluorescence. inhibition, % at 11.8 µM. hit rate 0.59% among 350,000. AID 588475;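 active = inhibition of the ligand-induced calcium signal above about 50% at the single tested concentration, limit read from the data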
TPT1 inh = C. albicans TPT1 enzyme inhibition | recombinant caTPT1, FP RNA substrate dephosphorylation | inhibition, % at 5 µM | AID 1962 | hit rate 0.81% among 300,000;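 active = inhibition above the mean of all tested compounds plus 3 SD, set per screening campaign, cut at about 24% in these data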;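 also: plate controls were DMSO alone for no effect and ferristatin control at 100 nM for full effect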
IDE act = IDE (human) activation, cell-based; P14735; HEK cells, FAbeta-B cleavage, fluorescence polarization; 0% vehicle, 100% cell-free pure enzyme wells; activation, % at 5.96 µM; hit rate 0.073% among 340,000; AID 493087;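 active = activation above the mean of all tested compounds plus 3 SD, set per screening campaign, cut at about 17% in these data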
* = called active by the depositor; i = inactive; ? = inconclusive; · = no result given; + = active, no number. Compounds with a hit are over-represented: about 2.6% of the library has one in this group of screens.

SMILES	Myeloid diff 2	IDE inh	CRFR2-BP ag	CRFBP-R2 block	TPT1 inh	IDE act
CCOc1ccc(C(=O)O[C@H]2[C@H](Cc3ccccc3)NS(=O)(=O)[C@H]3C[C@@H]4C=C[C@]23O4)cc1	+	9.7	-0.8	7.5	·	0.5
CN(Cc1ccccc1)C(=O)c1ccc(NC(=O)Cc2cccc(NC(=O)C3CCCN(C(=O)CCc4ccccc4)C3)c2)cc1 (centres undefined)	i	-0.3	1.7	4.2	·	-4.2
O=C(CCC(=O)c1cccs1)c1cccs1	+	-0.9	0.6	7.2	-7.5	-1.1
CCn1c(O)c(/C=C2\C=Nc3ccccc32)sc1=O	i	3.7	-0.8	-15.9	-4.6	2.2
Cc1onc(-c2ccccc2)c1C(=O)NNC(=S)NC(=O)/C=C/c1ccccc1	i	2.0	65.5*	-26.3	-0.6	2.6
O=C(COC(=O)/C=C/c1ccc(F)cc1)NC1CCCCCC1	i	11.3	1.1	7.0	·	-1.8
O=C(NC1CCCC1)C(c1ccncc1)N(Cc1ccccc1)C(=O)Cc1cccs1 (centres undefined)	i	-1.3	-0.7	-19.8	0.3	7.5
CCN(C(=O)COC(=O)COc1ccc(Cl)c(C)c1)C1CCS(=O)(=O)C1 (centres undefined)	i	-1.1	0.3	-3.8	·	-2.1
NC(=O)CSCc1nc2ccccc2s1	i	-3.1	-1.6	-0.9	3.5	1.7
Cc1ccc(F)c(N=Cc2c(O)c3ccccc3oc2=O)c1	i	0.8	1.0	-2.9	0.0	-0.5
CC(Oc1ccc(Br)cc1)C(=O)N1CCc2ccccc21 (centres undefined)	i	9.2	222.2*	-164.2	-4.6	-0.2
Cc1onc(-c2ccccc2)c1C(=O)NNC(=S)NC(=O)c1ccc(Br)cc1	i	-7.0	150.3*	-39.4	-1.9	-4.2
Cc1ccc(NC(=O)c2nnn(CC(=O)Nc3ccccc3)c2N)cc1C	+	-0.3	0.7	1.3	-3.6	4.1
C1CCCCCC(=NNc2nn[nH]n2)CCCCC1	i	0.7	-0.5	-8.5	0.5	33.8*
CC1CCCC(C)N1C(=O)COC(=O)c1ccccc1O (centres undefined)	i	-2.3	0.4	-8.5	·	1.9
C=CCOc1cccc(C2C(C(=O)c3ccc(C)o3)=C(O)C(=O)N2c2nccs2)c1 (centres undefined)	+	-2.4	28.6	-41.2	-90.9	6.5
Cc1ccc(S(=O)(=O)n2nnc3ccccc32)c(C)c1C	i	-2.7	-1.6	92.9*	-2.0	-0.6
CCn1c(-c2ccccc2)csc1=Nc1ccc(O)cc1	+	1.1	-1.7	39.9	-1.9	1.8
COc1cnc(-c2ccccn2)nc1N(C)C	+	-4.7	-3.6	30.5	-1.8	4.8
COc1ccc(CCNS(=O)(=O)c2ccc3c(c2)CCCC3)cc1OC	i	7.5	-0.9	-2.6	·	1.9
COc1ccc(S(=O)(=O)N2CCN=C2SCc2cccc(C)c2)cc1	i	3.7	0.8	4.4	-5.0	1.2
CC(C)Cn1cnc2c(SCc3ccccc3)nc(N)nc21	i	·	1.6	67.7*	·	-0.8
CCOc1ccc(S(=O)(=O)N2CCN(Cc3ccc4c(c3)OCO4)CC2)cc1OCC	i	3.3	3.5	-36.2	-0.8	-1.4
O=C(NC1CCCc2ccccc21)c1n[nH]c(=O)c2ccccc12 (centres undefined)	+	6.1	-2.5	7.6	-1.5	8.1
Cn1c(CN2CCOCC2)nnc1SCC(=O)Nc1ccc([N+](=O)[O-])cc1O	i	-15.7	-0.2	-23.5	-1.0	23.7*
SMILES	Myeloid diff 2	IDE inh	CRFR2-BP ag	CRFBP-R2 block	TPT1 inh	IDE act
CCC/C(=N\NC(=O)C1CC1)c1ccccc1	i	-0.4	-1.6	65.4*	0.6	·
CC1(c2nc3ccccc3[nH]2)c2ccccc2C(=O)N1Cc1ccccn1 (centres undefined)	i	·	·	·	·	·
O=S(=O)(NCC1(N2CCOCC2)CCCCC1)c1ccc(Cl)cc1C(F)(F)F	i	-7.4	55.9*	-48.5	-0.6	-0.4
Cc1onc(-c2ccccc2)c1C(=O)NNC(=O)c1ccccc1O	i	0.6	-0.8	2.5	-0.9	1.2
CCN(CC)c1ccc2cc(-c3nc(-c4ccc(OC)cc4)cs3)c(=O)oc2c1	·	1.8	337.6*	-403.6	-12.1	·
Cc1ccc(S(=O)(=O)N(CC(=O)N=Nc2c(O)[nH]c3ccccc23)c2ccc(C)c(C)c2)cc1	i	1.0	1.2	66.7*	5.7	6.3
